Our source for the Potency values is PubChem BioAssay (NCATS).

Molecules are shown by their SMILES. Results filed as inconclusive are left out. Activity calls are given as the source filed them. Calls come from the whole dose curve; as a rule, active = well fitted cell-killing curve with a large enough effect; inconclusive = small, poorly fitted or top-dose-only effect; inactive = no such curve, though single readings can be large or run the other way.
Potency is the fitted concentration of half-maximal effect.

This assay is described as follows: Quantitative High-Throughput drug screen in 47 multiple myeloma cell lines against the NCATS MIPE library collection: NCIH929_DSMZ cell viability assay (AID 1918978). Note: nearly all actives have a fitted effect of over 35% in size. To be noted: NCI-H929 myeloma viability, CellTiter-Glo ATP, 48 h; series mostly up to 45.8 µM. The text has this:
PI: Beverly A. Mock Ph.D.
Laboratory of Cancer Biology and Genetics,
Center for Cancer Research, National Cancer Institute,
National Institute of Health, Bethesda, Maryland
Drug resistance and disease progression are common in multiple myeloma (MM) patients, underscoring the need for new therapeutic combinations. […] We hypothesized that effective combinations would reduce MYC expression and enhance p16 activity. […] These preclinical data identify potentially useful drug combinations for evaluation in drug-resistant MM and reveal potential mechanisms of combined drug sensitivity.
Described herein is the primary MIPE qHTS used to cherrypick compounds. Validated compounds were then further tested for potential synergistic activiy.
[1] Peat TJ, Gaikwad SM, Dubois W, Gyabaah-Kessie N, Zhang S, Gorjifard S, Phyo Z, Andres M, Hughitt VK, Simpson RM, Miller MA, Girvin AT, Taylor A, Williams D, D'Antonio N, Zhang Y, Rajagopalan A, Flietner E, Wilson K, Zhang X, Shinn P, Klumpp-Thomas C, McKnight C, Itkin Z, Chen L, Kazandijian D, Zhang J, Michalowski AM, Simmons JK, Keats J, Thomas CJ, Mock BA. Drug combinations identified by high-throughput screening promote cell cycle transition and upregulate Smad pathways in myeloma. Cancer Lett. 2023 Aug 1;568:216284. doi: 10.1016/j.canlet.2023.216284. Epub 2023 Jun 24. PMID: 37356470; PMCID: PMC10408729.
SEQUENCE No. (e.g., 1, 2, 3, etc.); […] (e.g., Cells, Incubation, Reagent, etc.); VALUE and DESCRIPTION.
1; Cells; 5 uL; white, solid bottom 1536-well Greiner assay plate.
2; Compounds; 23 nL; Kalypsis pin tool (Wako USA) equipped with a 1536-well pin head to transfer to the assay plates.
3; Incubation; 48 hours; 37C incubation.
4; Reagent;5uL; CellTiter Glo (Promega).
5; Detector; 425V; Luminescence; Viewlux PerkinElmer.
NOTES (numbers refer to Sequence numbers above)
1. The cell-based screening methods employed in this study were like those previously published. Briefly, the corresponding myeloma cell lines were screened in 1,536-well plates with 500 cells, 5-uL per well for inhibition of cell viability (assessed by measuring ATP levels with CellTiterGlo).
2. NCATS MIPE 4.0 library of approved and investigational drugs were added using the Kalypsis pin tool. Wells treated with DMSO only for 100% viability and media only for 0% viability were used as controls.
3. The assay plates were covered and incubated for 48 hours in a 37C, 5% CO2 incubator with controlled humidity.
4. After 48 hours, CellTilter-GloTM luminescent substrate mix (Promega) reagent was added to the assay plate and plates we incubated for 5 min at room temperature.
5. Signal was measured as median relative luminescence units on a ViewLux (PerkinElmer) multiplate reader.
[1] Heske CM, Davis MI, Baumgart JT, Wilson K, Gormally MV, Chen L, Zhang X, Ceribelli M, Duveau DY, Guha R, Ferrer M, Arnaldez FI, Ji J, Tran HL, Zhang Y, Mendoza A, Helman LJ, Thomas CJ. Matrix Screen Identifies Synergistic Combination of PARP Inhibitors and Nicotinamide Phosphoribosyltransferase (NAMPT) Inhibitors in Ewing Sarcoma. Clin Cancer Res. 2017 Dec 1;23(23):7301-7311. doi: 10.1158/1078-0432.CCR-17-1121. Epub 2017 Sep 12. PMID: 28899971; PMCID: PMC6636827.
A general note: Cellular ATP, detected with luciferase, serves as a proxy for viable cell number.
Consider `CC(C)(C)COc1ccc(-n2cc(C(=O)O)cn2)cc1C#N`, for which the Potency result is “inactive”.
As to `CN[C@@H](C)C(=O)N[C@H]1CN(C(=O)CC(C)C)CC[C@H]2CC[C@@H](C(=O)NC(c3ccccc3)c3ccccc3)N2C1=O`, the Potency is 11.8 µM (active).
For `CCC(=O)NC[C@H](Cc1ccc(OCCc2nc(-c3ccccc3)oc2C)cc1)NC(C)=CC(=O)c1ccc(C(F)(F)F)cc1`, the Potency result is “inactive”.
Consider `NC(CO)(CO)CCc1ccc(Sc2cccc(OCc3ccccc3)c2)cc1Cl`, for which the Potency was 20.9 µM (active).
Next, `C[C@H](NC(=O)C(=O)Nc1ccccc1C(C)(C)C)C(=O)N[C@@H](CC(=O)O)C(=O)COc1c(F)c(F)cc(F)c1F`: “inactive”; `COc1ccc2c(Oc3ccc(NC(=O)c4c(C)n(CC(C)(C)O)n(-c5ccccc5)c4=O)cc3F)ccnc2c1`: 20.9 µM (active); `NC(=O)c1cnc(-c2ccc(C3(N)CCC3)cc2)c(-c2ccccc2)c1`: 1.48 µM (active).
`Oc1ccc(C2CCN(c3ccnc4ccccc34)CC2)cc1O`: the Potency is 18.7 µM (active).
Next, `Cc1nnc(C(C)C)n1C1C[C@H]2CC[C@@H](C1)N2CC[C@H](NC(=O)C1CCC(F)(F)CC1)c1ccccc1` (stereo not given in full): 9.35 µM (active).
Consider `N#C[C@H]1C[C@H]2C[C@@H]2N1C(=O)[C@@H](N)C12CC3CC(CC(O)(C3)C1)C2`, for which the Potency result is “inactive”.
Take `C=C1C(=O)OC2C=C(C)CCC=C(C)CCC12` (stereo not given): the Potency is 20.9 µM (active).
Next, `COC1CCC(N(C(=O)C2CCC(C)CC2)c2cc(C3=CCCCC3)sc2C(=O)O)CC1` (stereo not given): 23.5 µM (active); `O=C1c2ccccc2-[n+]2ccc3c([nH]c4ccccc43)c21`: 3.32 µM (active).
With `c1ccc2c(Cc3c[nH]c4ccccc34)c[nH]c2c1` the figure was 1.05 µM (active).
In the case of `CCC(=O)O[C@]1(C(=O)CO)CC[C@H]2[C@@H]3CCC4=CC(=O)CC[C@]4(C)[C@@H]3CC[C@@]21C`, the Potency result was “inactive”.
In the case of `O=C1C(Cl)=C(NCCN2CCOCC2)C(=O)c2ncccc21`, the Potency was 7.43 µM (active).
Take `O=c1ccn([C@@H]2O[C@H](CO)[C@H](O)[C@H]2O)c(=O)[nH]1`: the Potency is 7.43 µM (active).
Consider `O=C(O)[C@H]1O[C@H](Oc2cc3oc(-c4ccccc4)cc(=O)c3c(O)c2O)[C@H](O)[C@@H](O)[C@H]1O`, for which the Potency result is “inactive”.
For `CC(=O)Nc1ccc([C@H](C)C(=O)Nc2ncc(C(C)C)s2)cc1`, the Potency was 0.264 µM (active).
Next, `COc1ccc(Cc2ccc(NC(N)=O)cc2)cc1-c1cccc(Cl)c1`: 16.6 µM (active).
As for `O=C1C[C@@H](c2ccc(O)cc2)Oc2cc(O)cc(O)c21`, the Potency entry was “inactive”.
With `Nc1ncnc2c1ncn2[C@@H]1O[C@H](CO)C[C@@H]1O` the entry was “inactive”; with `CN1CCN(CCOc2cc(OC3CCOCC3)c3c(Nc4c(Cl)ccc5c4OCO5)ncnc3c2)CC1`, 18.7 µM (active); with `CCOC1OC(=O)C[C@H]1NC(=O)[C@@H]1CCCN1C(=O)[C@@H](NC(=O)c1ccc(N)c(Cl)c1)C(C)(C)C` (stereo not given in full), “inactive”.
Turning to `CN1[C@@H]2CCC[C@@H]1CC(NC(=O)c1nn(C)c3ccccc13)C2` (stereo not given in full), the Potency entry is “inactive”.
Next, `O=c1c(-c2ccc(O)cc2)coc2cc(OC3O[C@H](CO)[C@H](O)[C@H](O)[C@H]3O)cc(O)c12` (stereo not given in full): 2.09 µM (active); `COc1cc2c(cc1OC)CN(CCc1ccc(NC(=O)c3cc(OC)c(OC)cc3NC(=O)c3cnc4ccccc4c3)cc1)CC2`: 8.33 µM (active); `CC(=O)OC1C(C)OC(Oc2c(-c3ccc(O)cc3)oc3cc(O)cc(O)c3c2=O)C(O)C1OC(C)=O` (stereo not given): “inactive”.
On to `COC(=O)N[C@H](C(=O)N1CCC[C@@H]1c1ncc(-c2ccc(-c3ccc(-c4cnc([C@@H]5CCCN5C(=O)[C@@H](NC(=O)OC)C(C)C)[nH]4)cc3)cc2)[nH]1)C(C)C`, for which the Potency was 26.4 µM (active).
For `CC1(C)O[C@H]2C[C@@H]3[C@H]4CCC5=CC(=O)C=C[C@]5(C)[C@@]4(F)[C@@H](O)C[C@]3(C)[C@]2(C(=O)CO)O1`, the Potency was 26.4 µM (active).
As for `CC(C)C(=O)Oc1ccc(CO)cc1[C@H](CCN(C(C)C)C(C)C)c1ccccc1`, the Potency entry was “inactive”.
Take `CC=CC(=O)N(CC)c1ccccc1C`: the Potency result was “inactive”.
On to `NS(=O)(=O)c1cccc2c1C(=O)c1cccc(O)c1C2=O`, for which the Potency was 0.264 µM (active).
As to `O=C(O)c1cc(O)c2c(c1)C(=O)c1cccc(O)c1C2=O`, the Potency entry was “inactive”.
For `Oc1ccc(C2=Cc3ccc(O)cc3OC2)cc1`, the Potency is 2.09 µM (active).
Next, `Cc1cc(OCCCc2c(C(=O)O)n(Cc3cccnc3)c3c(-c4c(COc5ccc(N6CCN([S+](C)(=O)[O-])CC6)cc5)nn(C)c4C)cccc23)cc(C)c1Cl`: 3.32 µM (active).
Next, `Cc1ccn(-c2ccc(-c3ncco3)cc2)c(=O)c1-c1ccc2nc(N)ncc2c1`: “inactive”; `C[N+]1(C)[C@@H]2CC(OC(=O)[C@H](CO)c3ccccc3)C[C@H]1[C@H]1O[C@@H]12` (stereo not given in full): “inactive”.
As for `CON=C(C(=O)N[C@@H]1C(=O)N2C(C(=O)OCOC(=O)C(C)(C)C)=C(C=Cc3scnc3C)CS[C@H]12)c1csc(N)n1`, the Potency is 20.9 µM (active).
As to `CC(C)(C)Cn1c(N)nc2ccc(-c3[nH]c(C(C)(C)C)nc3-c3ccc(F)cc3)nc21`, the Potency was 26.4 µM (active).
